Compounds with a hit are over-represented: about 2.4% of the library has one in this group of screens.
Cruzain noTriton – inhibitors of Trypanosoma cruzi cruzain without detergent. P25779. purified cruzain, Z-FR-AMC fluorescence, no detergent. Potency, µM, hits mostly inhibitors. 2.3% of 200,000 active. AID 1476; also: nearly all actives have a fitted effect of over 40% in size
Target sequence (P25779 123-467 limits assumed): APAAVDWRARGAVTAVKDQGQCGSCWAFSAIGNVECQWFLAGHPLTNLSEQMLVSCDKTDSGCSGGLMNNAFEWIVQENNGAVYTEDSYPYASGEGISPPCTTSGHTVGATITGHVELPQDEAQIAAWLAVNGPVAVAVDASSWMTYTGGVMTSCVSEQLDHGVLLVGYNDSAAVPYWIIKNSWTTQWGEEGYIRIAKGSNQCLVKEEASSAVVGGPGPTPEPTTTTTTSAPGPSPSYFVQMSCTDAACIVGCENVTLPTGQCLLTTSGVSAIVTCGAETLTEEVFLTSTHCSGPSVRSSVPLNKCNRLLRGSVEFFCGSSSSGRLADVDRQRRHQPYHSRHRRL
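Detergent-free condition (0.00005% Triton X-100) in acetate buffer pH 5.5 with DTT. 1.5 nM enzyme and compound were pre-mixed 15 min, then 2 uM Z-FR-AMC substrate added; reaction progress from fluorescence change between first and third reads (60 s).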
Cruzain inh Det – inhibitors of Trypanosoma cruzi cruzain with detergent | AID 1478 | P25779 | Potency, µM, usual class: inhibitors | 0.43% of 200,000 active | purified cruzain, Z-FR-AMC fluorescence, 0.01% Triton; also: nearly all actives have a fitted effect of over 40% in size
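Purified cruzain (1.5 nM final) was preincubated with compounds for 15 min at room temperature in 100 mM sodium acetate pH 5.5, 5 mM DTT, 0.01% Triton X-100. Reaction started with 2 uM Z-FR-AMC; AMC fluorescence change over 60 s gave activity.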
Large screens that a line does not name were inactive. Calls follow the shape of the dose curve; as a rule, active = well fitted curve in the direction sought with a large enough effect; inconclusive = small, poorly fitted or top-dose-only effect, or another doubt; inactive = no such curve, though single readings can be large; an effect the other way counts as inactive or inconclusive.

N#Cc1ccc(CS(=O)(=O)c2nnnn2C2CCCCC2)cc1	none
Cc1csc2nc(-c3ccc(NS(=O)(=O)c4cc(F)ccc4F)cc3)cn12	Cruzain noTriton 31.6µM
Cc1ccc(C)c(NC(=O)c2cc(S(=O)(=O)N3CCCc4ccccc43)ccc2F)c1	none
CCOc1ccc(-c2cccc(NS(=O)(=O)c3ccccc3C(F)(F)F)c2)nn1	none
O=C(NC(=S)NNS(=O)(=O)c1ccccc1)c1ccccc1[N+](=O)[O-]	none
COc1ccc(OC)c(NC(=O)CSc2nc3ccccc3cc2Cc2ccccc2)c1	Cruzain noTriton 20µM
CN(C)c1oc(-c2ccc(OCc3ccc(Cl)cc3)cc2)nc1C#N	Cruzain noTriton 20µM, Cruzain inh Det inconclusive
Cc1ccccc1NC(=O)Cc1nnc(SCC(=O)c2ccc(Br)cc2)n1C	none
O=C(O)c1ccc(/C=N/NC(=O)c2cc(-c3cccs3)nc3ccccc23)cc1	none
Cn1c(=O)c2c(-c3ccccc3)n(CCCO)cc2n(C)c1=O	none
COC(=O)N[C@H](C[N+](=O)[O-])c1cccc(C)c1	none
O=C(CNc1ccc2c(c1)OCO2)N/N=C\c1cn(Cc2ccc(F)cc2)c2ccccc12	Cruzain noTriton inconclusive
CCCOc1ccc(C2c3c(-c4ccccc4O)n[nH]c3C(=O)N2CCc2ccccc2)cc1OCC (stereo not drawn)	Cruzain noTriton 12.6µM
CCCCC[C@H](O)/C=C/[C@@H]1[C@H]2C/C(=C/CCCC(=O)O)C[C@H]2C[C@H]1O	none
COc1ccccc1NC(=S)NC1CCC(CC2CCC(NC(=S)Nc3ccccc3OC)CC2)CC1 (stereo not drawn)	Cruzain noTriton 3.98µM
Cc1ccc(S(=O)(=O)CC(=O)Nc2nc3c(C)cc(C)cc3s2)cc1	Cruzain noTriton 13µM
CSCC[C@@H](C(=O)O)N(C)C	none
Cc1cc2ncn(CC(=O)O)c2cc1C	none
CCc1cccc(C)c1NC(=O)c1cc(S(=O)(=O)NCc2ccccc2Cl)ccc1F	none
CCOC(=O)c1sc(NC(=O)/C=C/c2c(F)cccc2Cl)nc1C	Cruzain noTriton 13µM
COc1ccc(/C=C/c2ccncc2)c2ccccc12	none
Cc1ccc(CNC(=O)CN2C(=O)C3(SCC(=O)N3c3ccc(F)c(F)c3)c3ccccc32)cc1 (stereo not drawn)	none

Screening results: PubChem, National Center for Advancing Translational Sciences (NCATS)
